Measurements taken from PubChem BioAssay AID1159580 (chemical genetic matrix, 2015).
Several values for one entry are separate records, joined by “and”; a condition that tells them apart may be missing. Identical values can stand only once. About 2,000 (36%) of roughly 5,500 compounds were called active. Roughly 18% stayed inconclusive and do not appear here. Cut-off read from the data, not from the text of the source: active = normalized growth mostly below about 0.91 (no sharp cut-off); inconclusive = no clear call, values can overlap the other calls; inactive = mostly above about 0.92. This is one part of the list.

Assay: chemical genetic growth profiling, strain panel (AID 1159580);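 note: tested at 20 µM; growth read once vehicle control cultures reached saturation at 30 °C; 1 = growth at the plate median or of vehicle wells; lower values mean less growth of the strain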
Details: S. cerevisiae deletion strains, growth OD

Measured: normalized growth

O=C(O)CCC(=O)c1ccc(-c2ccccc2)cc1
inactive: locus YAL013W, strain DEP1, stronger effect = lower value 0.985 | locus YAL021C, strain ccr4, stronger effect = lower value 1.01 | locus YAL026C, strain drs2, stronger effect = lower value 0.976 | locus YAL030W, strain snc1, stronger effect = lower value 0.991 | locus YBL061C, strain skt5, stronger effect = lower value 0.989 | locus YBR009C, strain hhf1, stronger effect = lower value 0.998 | locus YBR021W, strain FUR4, stronger effect = lower value 0.964 | locus YBR023C, strain chs3, stronger effect = lower value 0.983 | locus YBR171W, strain sec66, stronger effect = lower value 0.983 | locus YBR229C, strain ROT2, stronger effect = lower value 0.986 | locus YBR231C, strain swc5, stronger effect = lower value 0.981 | locus YBR279W, strain paf1, stronger effect = lower value 0.975 | locus YCL011C, strain gbp2, stronger effect = lower value 1 | locus YCL016C, strain dcc1, stronger effect = lower value 0.999 | locus YCL029C, strain bik1, stronger effect = lower value 0.934 | locus YCL069W, strain vba3, stronger effect = lower value 0.983 | locus YCR088W, strain abp1, stronger effect = lower value 1.01 | locus YDL005C, strain med2, stronger effect = lower value 0.991 | locus YDL035C, strain GPR1, stronger effect = lower value 0.989 | locus YDL040C, strain nat1, stronger effect = lower value 0.986 | locus YDL074C, strain BRE1, stronger effect = lower value 0.957 | locus YDL101C, strain DUN1, stronger effect = lower value 0.959 | locus YDL134C, strain PPH21, stronger effect = lower value 0.972 | locus YDL185W, strain tfp1, stronger effect = lower value 0.962 | locus YDL192W, strain arf1, stronger effect = lower value 0.971 | locus YDR001C, strain nth1, stronger effect = lower value 0.982 | locus YDR069C, strain doa4, stronger effect = lower value 0.986 | locus YDR101C, strain arx1, stronger effect = lower value 0.964 | locus YDR150W, strain NUM1, stronger effect = lower value 0.99 | locus YDR159W, strain sac3, stronger effect = lower value 1.02 | locus YDR162C, strain NBP2, stronger effect = lower value 0.986 | locus YDR195W, strain ref2 0.929 | locus YDR297W, strain sur2, stronger effect = lower value 0.99 | locus YDR318W, strain mcm21, stronger effect = lower value 0.963 | locus YDR334W, strain swr1, stronger effect = lower value 0.977 | locus YDR335W, strain msn5, stronger effect = lower value 0.953 | locus YDR388W, stronger effect = lower value 0.958 | locus YDR392W, strain spt3, stronger effect = lower value 1.02 | locus YDR502C, strain sam2, stronger effect = lower value 0.987 | locus YEL003W, strain gim4, stronger effect = lower value 0.954 | locus YEL037C, strain rad23, stronger effect = lower value 0.97 | locus YEL061C, strain CIN8 (second series), stronger effect = lower value 0.978 | locus YEL061C, strain CIN8, stronger effect = lower value 0.998 | locus YER015W, strain faa2, stronger effect = lower value 0.991 | locus YER016W, strain bim1, stronger effect = lower value 0.995 | locus YER110C, stronger effect = lower value 0.973 | locus YER111C, strain swi4, stronger effect = lower value 0.988 | locus YER155C, strain BEM2 (second series), stronger effect = lower value 0.958 | locus YER155C, strain BEM2, stronger effect = lower value 0.986 | locus YER167W, strain BCK2, stronger effect = lower value 0.987 | locus YFR010W, strain ubp6, stronger effect = lower value 0.986 | locus YGL086W, strain mad1, stronger effect = lower value 0.985 | locus YGL167C, strain pmr1, stronger effect = lower value 0.969 | locus YGL173C, strain kem1, stronger effect = lower value 0.965 | locus YGL227W, strain vid30, stronger effect = lower value 1 | locus YGL240W, strain doc1, stronger effect = lower value 0.929 | locus YGL248W, strain PDE1, stronger effect = lower value 0.98 | locus YGL253W, strain hxk2, stronger effect = lower value 0.972 | locus YGR078C, strain PAC10, stronger effect = lower value 0.96 | locus YGR135W, strain pre9, stronger effect = lower value 0.946 | locus YGR229C, strain SMI1, stronger effect = lower value 0.986 | locus YGR252W, strain gcn5, stronger effect = lower value 0.861 | locus YHR013C, strain ard1, stronger effect = lower value 1 | locus YHR027C, strain rpn1, stronger effect = lower value 1 | locus YHR079C, strain IRE1 (second series), stronger effect = lower value 0.947 | locus YHR094C, strain hxt1, stronger effect = lower value 0.984 | locus YHR129C, strain ARP1, stronger effect = lower value 0.988 | locus YHR142W, strain chs7, stronger effect = lower value 0.94 | locus YHR200W, strain rpn10, stronger effect = lower value 0.975 | locus YIL066C, strain RNR3, stronger effect = lower value 0.973 | locus YIL073C, strain SPO22, stronger effect = lower value 0.948 | locus YIL125W, strain kgd1, stronger effect = lower value 0.967 | locus YIR030C, strain dcg1, stronger effect = lower value 0.974 | locus YJL092W, strain hpr5, stronger effect = lower value 0.998 | locus YJL095W, strain BCK1 (second series), stronger effect = lower value 0.997 | locus YJL115W, strain asf1, stronger effect = lower value 0.981 | locus YJL129C, strain trk1, stronger effect = lower value 0.915 | locus YJL134W, strain LCB3, stronger effect = lower value 0.99 | locus YJL154C, strain vps35, stronger effect = lower value 0.996 | locus YJL164C, strain tpk1, stronger effect = lower value 0.996 | locus YJL166W, strain qcr8, stronger effect = lower value 0.976 | locus YJL168C, strain set2, stronger effect = lower value 0.972 | locus YJL187C, strain SWE1 (second series), stronger effect = lower value 0.948 | locus YJR043C, strain POL32, stronger effect = lower value 0.937 | locus YJR075W, strain HOC1, stronger effect = lower value 0.963
0.994 (inactive) and 0.66 (active): locus YHR030C, strain SLT2, stronger effect = lower value
0.971 (inactive) and 0.676 (active): locus YJL095W, strain BCK1, stronger effect = lower value
active: locus YDR137W, strain rgp1, stronger effect = lower value 0.793 | locus YGL078C, strain dbp3, stronger effect = lower value 0.842 | locus YHR079C, strain IRE1, stronger effect = lower value 0.739 | locus YJR066W, strain TOR1, stronger effect = lower value 0.706
